This note sets out measurements from PubChem BioAssay (NCI).

About 79,000 compounds went through this panel and 15% of them were active in at least one assay; those are over-represented in the sample as a whole. Values without a mark were called inactive. Rule as the data show it: active = growth inhibition above about 70%; inactive = the rest.

The nature of the experiment: NCI Yeast Anticancer Drug Screen. Data for the sgs1 mgt1 strain (AID 161).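 Also: 0% = growth of cultures given vehicle only.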 To be noted: S. cerevisiae sgs1 mgt1 strain, at 50.0 µM, hits give high values. In outline:
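Growth of a repair-deficient yeast mutant was monitored after compound treatment and expressed as inhibition relative to vehicle-treated cultures.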
As to `C=C(C)CC1CN2CCc3cc(OC)c(OC)cc3C2CC1=O` (stereo unspecified), the growth inhibition was 24.8%.

As for `Clc1ccc2oc(N3CCOCC3)nc2c1`, the growth inhibition is 22%.

For the molecule `O=c1nc(N2CCCCCCC2)ccn1C1OC(CO)C(O)C1O` (stereo unspecified), the growth inhibition was 8.95%.

As to `Cn1c(=O)c2[nH]c(CC3=CCCCC3)nc2n(C)c1=O`, the growth inhibition is 6.05%.

In the case of `CC[N+](C)(CC)CCOc1nc2c(c(=O)n(C)c(=O)n2C)n1C`, the growth inhibition was -6.05%.

For the molecule `CC(=O)CCC(=O)OCc1ccccc1`, the growth inhibition was 1.3%.

As to `O=C(NCCO)Nc1ccc2c(c1)OCCOCCOCCOCCO2`, the growth inhibition is -2.65%.

For the molecule `S=C(N1CCN(c2ccc(Cl)c(Cl)c2)CC1)N1CCN(c2ccc(Cl)c(Cl)c2)CC1`, the growth inhibition was 27.9%.

Turning to `NCCSC(O)(C(F)(F)F)C(F)(F)F`, the growth inhibition is 3.05%.

As to `CC(C)=Cc1cc(C(=O)Nc2ccc(Cl)c(Cl)c2)nc(N)n1`, the growth inhibition was -10.6%.

For `OC1c2ccccc2OC2(N3CCCC3)CCCCC12` (stereo unspecified), the growth inhibition is -13.2%.

In the case of `Cc1nc2c(-c3ccccc3)[nH]c(C)c2c(=O)o1`, the growth inhibition was -31.9%.

`COC1OC(C(COC(=O)c2ccccc2)OC(=O)c2ccccc2)C(OC(=O)c2ccccc2)C1OS(C)(=O)=O` (stereo unspecified): the growth inhibition is 28.8%.

Turning to `COCc1ccc(C(=O)Nc2c(N)ncnc2N)cc1`, the growth inhibition was -0.15%.

For `CC(C)(C)C(=O)CC(=O)C(C)(C)C.CC(C)(C)C(=O)CC(=O)C(C)(C)C.CC(C)(C)C(=O)CC(=O)C(C)(C)C.[Co]`, the growth inhibition is 21.4%.

`CNC(=O)Sc1ccc([N+](C)(C)C)cc1`: the growth inhibition was 19.8%.
